Screens deposited in PubChem BioAssay by several laboratories.
ADAM17 inh = ADAM17 inhibition, QFRET primary screen; AID 720648; 0.83% of 370,000 active; recombinant ADAM17, EDANS/DABCYL FRET peptide cleavage; inhibition, % at 6.95 µM;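 active = inhibition above the mean of compounds lying between control limits plus 3 SD, set per campaign, cut at about 8.5% in these data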
ADAM10 inh = inhibitors of human ADAM10; O14672; recombinant ADAM10, EDANS/DABCYL FRET peptide cleavage, 3 h; inhibition, % at 7 µM; 0.62% of 370,000 active; AID 720582;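 active = inhibition above a per-campaign cutoff equal to the mean of compounds falling between control-based bounds plus 3 SD, cut at about 20% in these data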
FAS-TE inh = inhibitors of human fatty acid synthase thioesterase domain. P49327. recombinant FAS-TE, OMFH fluorogenic substrate, fluorescence endpoint. inhibition, % at 15 µM. 0.67% of 360,000 active. AID 602261;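 active = compounds whose normalised, plate-corrected inhibition of enzyme fluorescence in the single-dose primary screen is 50% or more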
KLK7 zymogen act = activators of human kallikrein-7 zymogen; AID 652039; 0.9% of 370,000 active; activation, % at 7 µM; P49862; purified proKLK7, EDANS-DABCYL substrate fluorescence; 100% is mature enzyme control, 0% vehicle;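 active = activation above the mean of all tested compounds plus 3 SD, computed per campaign excluding outliers beyond control limits, cut at about 13% in these data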
GRIN3A LBD mod = modulates the human NR3A ligand-binding domain; Tm shift relative to glycine control, % at 25 µM; NR3A LBD differential scanning fluorimetry, Tm shift; 0% = protein alone, 100% = glycine-bound protein; AID 1259313; 2.5% of 340,000 active;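 active = melting temperature shift of at least 10% of the positive control shift, at one fixed dose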
KLK7 act conf = confirmation of human kallikrein-7 zymogen activators. shares compounds with KLK7 zymogen act. AID 686949. 68% of 3,200 active. activation, % at 7 µM. purified proKLK7, EDANS-DABCYL substrate fluorescence; scaled: vehicle 0, mature enzyme 100;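 active = activation, as change over the incubation, above the mean of all tested compounds plus 3 SD, cut at about 13% in these data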
EDANS-DABCYL int = counter-screen for kallikrein-7 activators: EDANS-DABCYL optical interference | EDANS-DABCYL substrate fluorescence interference, no enzyme, 4 h; solvent 0%, active enzyme control 100% | AID 686952 | shares compounds with KLK7 zymogen act | 80% of 3,200 active | activation, % at 7 µM;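 active = activation above the all-compound mean plus 3 SD, ignoring values outside control-based bounds, cut at about 4.8% in these data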;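 also: value is the 4 h activation minus the activation read at time zero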
Large screens that a line does not name were inactive (follow-up assays come after a bar, where shown). The list is not random: actives were taken first. Their share in the collection is about 4.6%.

CCc1cc2c(=O)c(-c3nc4ccccc4[nH]3)coc2c(CN2CCCCC2C)c1O (stereo unspecified)	none
C=C(C)/C=C1/C(Cc2ccccc2)N(CC2CC2)C(=N)N1C(=O)OCc1ccccc1 (stereo unspecified)	none (no result: FAS-TE inh, GRIN3A LBD mod)
CCN(CC)C(=O)[C@H]1C[C@H](CC(=O)NC(C)(C)C)C(=O)N2CCc3c([nH]c4cc(-c5ccco5)ccc34)[C@]12C	KLK7 zymogen act 109.3 | KLK7 act conf 56.7 | EDANS-DABCYL int 64.6
NCCNC(=O)c1c(NC(=O)c2ccccc2)sc2c1CCCC2	KLK7 zymogen act 19 | KLK7 act conf inactive | EDANS-DABCYL int inactive
O=C(CN1C(=O)NC(Cc2ccccc2)C1=O)Nc1ccc(OC(F)F)cc1 (stereo unspecified)	none
COc1cccc2[nH]c3c(N4CCC(C(N)=O)CC4)ncnc3c12	KLK7 zymogen act 25.3 | KLK7 act conf 46.6 | EDANS-DABCYL int 42.9
COc1cc2c(cc1OC)C(C1C(=O)CC(C)(C)CC1=O)N(C(=O)CCl)CC2 (stereo unspecified)	KLK7 zymogen act 124 | KLK7 act conf inactive | EDANS-DABCYL int 15
Cc1ccc2nc(NCCO)nc(-c3ccccc3)c2c1	KLK7 zymogen act 19 | KLK7 act conf inactive | EDANS-DABCYL int inactive
COc1ccc(-c2cc3nc(CCl)[nH]c(=O)c3s2)cc1	KLK7 zymogen act 19 | KLK7 act conf inactive | EDANS-DABCYL int inactive
Cc1ccc(-n2c(SCC(=O)Nc3ccc(OCc4ccccc4)cc3)nnc2-c2ccco2)cc1	none (no result: FAS-TE inh, GRIN3A LBD mod)
CNC(=O)c1cc2c(cn1)[nH]c1ccccc12	KLK7 zymogen act 32 | KLK7 act conf inactive | EDANS-DABCYL int 4.4
CN1CCN(CCCNC(=O)c2ccc3c(c2)N(Cc2ccccc2)CCS3)CC1	KLK7 zymogen act 15 | KLK7 act conf inactive | EDANS-DABCYL int inactive
Cc1ccccc1N(CC(=O)NC1CCCC1)C(=O)C1(C)CC(=O)N=C2C=CC(Cl)=CN21 (stereo unspecified)	KLK7 zymogen act 16.2 | KLK7 act conf 33.5 | EDANS-DABCYL int 39.1
CCCN1C(=O)c2ccccc2NC1c1ccc(Cl)cc1 (stereo unspecified)	KLK7 zymogen act 16 | KLK7 act conf inactive | EDANS-DABCYL int 7.0
Clc1ccc(-c2cn3cccnc3n2)cc1	KLK7 zymogen act 22 | KLK7 act conf 53 | EDANS-DABCYL int 69
CCNC(=O)COC(=O)c1cc(-c2ccc(OC)cc2)nc2ccccc12	KLK7 zymogen act 173.9 | KLK7 act conf 208.0 | EDANS-DABCYL int 259.9
CC1CN(Cc2c(O)ccc3c(=O)c(-c4ccccc4)coc23)CC(C)O1 (stereo unspecified)	KLK7 zymogen act 82 | KLK7 act conf 27 | EDANS-DABCYL int 26
Cc1c(C)c2cc(Cl)c(O)c(CN3CCN(C)CC3)c2oc1=O	KLK7 zymogen act 76 | KLK7 act conf 64 | EDANS-DABCYL int 69
CCCCCCCCN1C(=O)[C@@H](CC(=O)NCc2cccc3ccccc23)C[C@@]2(C(=O)OC)C1=C[C@H](C1CCCC1)O[C@@H]2C	none (no result: FAS-TE inh, GRIN3A LBD mod)
O=C(Cn1cc(/C=N/NC(=O)c2cccc3ccccc23)c2ccccc21)Nc1ccc(F)cc1	none
COc1c(/C=N/Nc2nc(N3CCCCC3)nc(N3CCCCC3)n2)cccc1[N+](=O)[O-]	none
COC(=O)[C@H]1C[C@@]2(c3ccccc3)c3ccccc3N[C@H]2N1	none (no result: FAS-TE inh, GRIN3A LBD mod)
CCN(CC)CCNC(=O)c1cc2c(=O)n(CC)c3ccccc3c2s1	KLK7 zymogen act 38 | KLK7 act conf inactive | EDANS-DABCYL int inactive
CCN1C(=O)c2cccc3c(S(=O)(=O)NCCc4c[nH]c5ccccc45)ccc1c23	KLK7 zymogen act 15.1 | KLK7 act conf 36.6 | EDANS-DABCYL int 55.3
COc1ccc2nc(N3CCC(O)CC3)c(C#N)cc2c1	KLK7 zymogen act 16 | KLK7 act conf 61 | EDANS-DABCYL int 72
Cc1ccc(C)c(NC(=O)c2ccc(CS(=O)(=O)Cc3ccccc3C)o2)c1	none (no result: FAS-TE inh, GRIN3A LBD mod)
Cc1cc(NCc2ccco2)nc2cc(O)ccc12	KLK7 zymogen act 19 | KLK7 act conf 72 | EDANS-DABCYL int 66
CN(C)S(=O)(=O)c1cccc(-c2cn3cccnc3n2)c1	KLK7 zymogen act 38.9 | KLK7 act conf 56.9 | EDANS-DABCYL int 61.7
O=C(CN(C(=O)c1ccc(Cl)cc1Cl)N1C(=O)C2C3C=CC(C3)C2C1=O)c1ccc(F)cc1 (stereo unspecified)	none
COC(=O)C1CN(Cc2ccc(C)cc2)CCS(=O)(=O)N1Cc1cn(Cc2ccc(OC)cc2)nn1 (stereo unspecified)	none (no result: FAS-TE inh, GRIN3A LBD mod)
Cn1ncc(Br)c1C(=O)Nc1ccc(Br)cn1	none
CCOC(=O)N1CCc2[nH]c3ccc(C)cc3c2C1	KLK7 zymogen act 17 | KLK7 act conf 23 | EDANS-DABCYL int 23
COC(=O)C[C@H]1CC[C@@H]2[C@@H](COc3ccc(NS(=O)(=O)c4ccccc4Cl)cc3C(=O)N2C)O1	none (no result: FAS-TE inh, GRIN3A LBD mod)
COCCNC(=O)COC(=O)c1cc(-c2ccc(OC)cc2)nc2ccccc12	KLK7 zymogen act 136.8 | KLK7 act conf 108.3 | EDANS-DABCYL int 119.1
Cc1nc2ccc(NC(=O)c3cnc(Cl)c(Cl)c3)cc2s1	none
COC(=O)c1ccc2c(CCO)c[nH]c2c1	KLK7 zymogen act 16 | KLK7 act conf inactive | EDANS-DABCYL int 12
COc1cccc(C(=O)Nc2cc(C(=O)NCc3ccc(C)cc3)ccc2N2CCC3(CC2)CC(c2ccccc2)=NO3)c1	none
CCC1CCCN1Cn1cnc2c([nH]c3ccc(OC)cc32)c1=O (stereo unspecified)	KLK7 zymogen act 27 | KLK7 act conf inactive | EDANS-DABCYL int 11
CCOC(=O)[C@]12CCCCC/C=C\1N(Cc1ccc(OC)cc1)C(=O)[C@H]2CC(=O)NCCC(C)C	none (no result: FAS-TE inh, GRIN3A LBD mod)
O=C(O)c1cn(-c2ccc(F)cc2)c2cc(N3CCNCC3)c(F)cc2c1=O	KLK7 zymogen act 15 | KLK7 act conf inactive | EDANS-DABCYL int inactive
CCN1C(=O)c2cccc3c(S(=O)(=O)NCCCN4CCOCC4)ccc1c23	KLK7 zymogen act 51.2 | KLK7 act conf 43.6 | EDANS-DABCYL int 43.1
Cc1ccccc1C(=O)N(C)[C@H]1C[C@H]2c3[nH]c4c(-c5ccc6c(c5)OCO6)cccc4c3CCN2C[C@H]1[C@H](C)O	none (no result: FAS-TE inh, GRIN3A LBD mod)
O=C(N/N=C/c1cccc(O)c1)NC1CCCCC1	none
c1ccc(CN2CCN(c3ncnc4sccc34)CC2)cc1	none (no result: FAS-TE inh, KLK7 zymogen act, GRIN3A LBD mod)
C=C(C)/C=C1/CN(Cc2ccc3c(c2)OCO3)C(=N)N1C(=O)OCc1ccccc1	none (no result: FAS-TE inh, GRIN3A LBD mod)
Nc1ccc2c(c1)C(=O)c1ccc(N)cc1-2	none
